Screens: PubChem BioAssay, The Scripps Research Institute Molecular Screening Center
MBD2 inh – blocks human MBD2 binding to methylated DNA; AID 686964; TR-FRET, MBD2 binding to methylated oligonucleotide; inhibition, % at 4.4 µM; 370,000 compounds, 0.31% hits; in the data active = inhibition above about 13%
PLCg1 inh – blocks human PLC-gamma1 enzyme activity. purified PLC-gamma1, fluorogenic substrate, fluorescence. 370,000 compounds, 0.84% hits. inhibition, % at 12.2 µM. P19174; in the data active = inhibition above about 9.5%
PLC-beta3 inh – blocks human PLC-beta3 enzyme activity; Q01970; Purified PLC-beta3, fluorogenic substrate, fluorescence; inhibition, % at 12.2 µM; 370,000 compounds, 0.18% hits; AID 720704; in the data active = inhibition above about 11%
UHRF1 binding – human UHRF1 methylated DNA binding inhibitors; UHRF1 binding to methylated oligo, TR-FRET; Q96T88; 370,000 compounds, 0.75% hits; inhibition, % at 4.4 µM; AID 687016; in the data active = inhibition above about 21%;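 note: UHRF1 SRA domain binding a hemimethylated CpG hairpin DNA probe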
LEDGF integ inh – blocks HIV-1 LEDGF/p75-dependent DNA integration. TR-FRET IN-LEDGF/p75 DNA integration, Eu/Cy5. inhibition, % at 3.7 µM. 370,000 compounds, 0.64% hits;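 active = inhibition above the screen-wide mean plus 3 SD, cut at about 13% in these data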;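 note: signal is the Cy5 over europium emission ratio at 671 and 618 nm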
IN multimer up – activates HIV-1 integrase multimerization in LEDGF counter-screen; TR-FRET HIV-1 integrase multimerization, biochemical; shares compounds with LEDGF integ inh; 2,000 compounds, 17% hits; activation, % at 7.7 µM; in the data active = activation above about 8.9%
TR-FRET interf – TR-FRET optical interference, LEDGF/p75 integration counter-screen; shares compounds with LEDGF integ inh; TR-FRET optical interference counterscreen, HIV-1 IN multimerization; AID 1053135; inhibition, % at 7.7 µM; 2,000 tested, under 10 active;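 active = inhibition above the mean over all tested compounds plus 3 SD, which no compound reached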
LEDGF integ conf – confirmation of HIV-1 LEDGF/p75-dependent integration inhibitors. inhibition, % at 3.7 µM. TR-FRET LEDGF/p75-dependent HIV-1 integration, biochemical. 2,000 compounds, 36% hits. shares compounds with LEDGF integ inh. AID 1053136; in the data active = inhibition above about 14%
Each line names hits and unclear results; the compound was inactive in the other large screens (follow-up assays come after a bar, where shown). Hits are enriched below; roughly 2.3% of the tested compounds scored in any of these assays.

Cc1ccc(C=Nc2ccc(N(C)C)cc2)o1	LEDGF integ inh 15 | IN multimer up inactive | TR-FRET interf inactive | LEDGF integ conf inactive
CCOc1cc(/C=N/n2cnnc2)ccc1OCC(=O)Nc1ccccc1OC	none
O=C(COCc1ccccc1)NC1CCCCN(Cc2ccc(Cl)cc2)C1=O (centres undefined)	none
COc1cc(NC(=O)c2cc(Cl)ccc2Cl)ccc1-c1cc2ccccc2oc1=O	LEDGF integ inh 35 | IN multimer up inactive | TR-FRET interf inactive | LEDGF integ conf inactive
C#CCOCCOCCOCCNc1nc(N2CCN(C(=O)[C@H](CCCCN)n3cc(CN)nn3)CC2)nc(N2CCN(C(=O)[C@H](CCCCN)n3cc([C@@H](N)[C@H](C)CC)nn3)CC2)n1	none
CC1(C)CC(=O)N(CC(=O)N2CCN(Cc3ccccc3)CC2)c2ccccc2S1(=O)=O	none
O=C(COC(=O)/C=C/c1ccco1)Nc1cc(S(=O)(=O)N2CCOCC2)ccc1Cl	LEDGF integ inh 15 | IN multimer up inactive | TR-FRET interf inactive | LEDGF integ conf inactive
CC1(C)CC(N=C2C([N+](=O)[O-])=CC=C3C2=NC2(CCCCC2)N3O)CC(C)(C)N1	LEDGF integ inh 26 | IN multimer up inactive | TR-FRET interf inactive | LEDGF integ conf inactive
O=S(=O)(CC1NCc2ccccc21)NC1CCCC1 (centres undefined)	none
CC(=O)NS(=O)(=O)c1cccnc1Nc1cccc(Cl)c1C	none
CCOC(=O)C1(CCOc2ccccc2)CCN(Cc2ccc(CO)o2)CC1	LEDGF integ inh 18 | IN multimer up inactive | TR-FRET interf inactive | LEDGF integ conf inactive
COc1ccc(CN2C[C@]3(C=C(C)Cn4c(=O)n(-c5ccccc5)c(=O)n43)N(C(=O)OCc3ccccc3)C2=NC(=O)c2ccccc2)c(OC)c1	none
CN(CCOC(=O)/C=C/c1ccco1)Cc1ccccc1	UHRF1 binding 26, LEDGF integ inh 23 | IN multimer up inactive | TR-FRET interf inactive | LEDGF integ conf 38
O=C(NCCc1c[nH]c2ccccc12)OCc1cn(Cc2cccc(F)c2)nn1	none
O=C(N/N=C/C=C/c1ccco1)c1cccnc1	LEDGF integ inh 27 | IN multimer up inactive | TR-FRET interf inactive | LEDGF integ conf 34
COC(=O)c1ccccc1NC(=O)CSc1nnnn1CC(=O)O	none
O=c1[nH]c(Nc2ccccc2Cl)cc2ccccc12	LEDGF integ inh 30 | IN multimer up inactive | TR-FRET interf inactive | LEDGF integ conf 30
O=C(O)CCSC1CC(=O)N(c2ccccc2)C1=O (centres undefined)	none
Cc1ccc(-n2ccnc(SCC(=O)NCCc3ccccc3)c2=O)cc1F	LEDGF integ inh 17 | IN multimer up inactive | TR-FRET interf inactive | LEDGF integ conf inactive
O=[N+]([O-])c1ccc2nc(-c3ccncc3)[nH]c2c1	LEDGF integ inh 46 | IN multimer up inactive | TR-FRET interf inactive | LEDGF integ conf inactive
CC(=O)N1CCC(N(C(=O)Nc2c(F)cccc2F)C(C)C)CC1	LEDGF integ inh 20 | IN multimer up inactive | TR-FRET interf inactive | LEDGF integ conf inactive
Cc1ccc(-n2c(SCC(=O)Nc3ccc4c(c3)OCCO4)nnc2-c2cnccn2)cc1	none
COC(=O)Cc1ccc(NC(=S)NCCCN2CCOCC2)cc1	none
O=C(CSc1nc2ccccc2s1)NC(=O)NCc1ccco1	none
COc1ccc(N2CC(C(=O)Nc3cc(C)on3)CC2=O)cc1 (centres undefined)	none
O=C(Nc1nc(-c2ccccn2)cs1)C1CC1	none
COc1ccc(C(=O)Nc2ccc(C)cc2C(=O)c2ccccc2)cc1	none
O=C(CCC1CCCCC1)Nc1nccs1	LEDGF integ inh 21 | IN multimer up inactive | TR-FRET interf inactive | LEDGF integ conf inactive
CCn1c(=O)[nH]c2cc(Cl)c(Cl)cc21	LEDGF integ inh 16 | IN multimer up inactive | TR-FRET interf inactive | LEDGF integ conf inactive
COc1ccc2c(c1)CCCN2C(=O)C1CCCN(S(=O)(=O)c2cccc3cccnc23)C1 (centres undefined)	none
O=C(COC(=O)c1ccccc1Cl)NCc1ccco1	none
CCN(C[C@H]1N[C@@](CC)(C(=O)OC)[C@H]2C(=O)N(Cc3ccccc3)C(=O)[C@@H]12)C(=O)Nc1ccc(C(F)(F)F)cc1	LEDGF integ inh 66 | IN multimer up inactive | TR-FRET interf inactive | LEDGF integ conf inactive
O=C1Nc2ccc(S(=O)(=O)N3CCCC3C(=O)O)c3cccc1c23 (centres undefined)	LEDGF integ inh 14 | IN multimer up inactive | TR-FRET interf inactive | LEDGF integ conf inactive
Cc1ccc(-n2c(SCC(=O)N/N=C/C=C\c3ccco3)nnc2-c2ccccc2)cc1	none
Cc1ccccc1Cn1ccc2ccc(-c3ccc4ccn(Cc5ccccc5)c4c3)cc21	none
COc1ccc(CNC(=O)C2(CC3CC(c4ccccc4)=NO3)CCN(C(=O)C3CCCC3)CC2)cc1 (centres undefined)	none
COc1cc(NC(=O)c2cccnc2)ccc1-c1cc2ccccc2oc1=O	none
C/C(=N/NC(=O)c1cc(O)c(O)c(O)c1)c1ccc([N+](=O)[O-])cc1	UHRF1 binding 22, LEDGF integ inh 31 | IN multimer up 19 | TR-FRET interf inactive | LEDGF integ conf 51
CCn1c(NC(=O)/C=C/c2ccc(F)cc2)nc2ccccc21	LEDGF integ inh 16 | IN multimer up inactive | TR-FRET interf inactive | LEDGF integ conf inactive
Cc1nc(Cl)c(C(=O)NCc2ccccc2)c(C)c1[N+](=O)[O-]	LEDGF integ inh 20 | IN multimer up inactive | TR-FRET interf inactive | LEDGF integ conf inactive
O=c1cc(-c2cccc([N+](=O)[O-])c2)[nH][nH]1	LEDGF integ inh 22 | IN multimer up inactive | TR-FRET interf inactive | LEDGF integ conf inactive
